The record followed here is PubChem BioAssay AID651640 (Broad Institute, 2012).

Values joined by “and” are separate entries in the source; they are usually repeats but may differ in a detail not shown here. Identical values can stand only once. The whole screen tested about 350,000 compounds, of which about 6,000 (1.7%) were called active. About 5% were inconclusive and are not listed. Cut-off read from the data, not from the text of the source: active = CPE inhibition above about 20% (passing the limit was not always enough); inconclusive = no clear call, values can overlap the other calls; tested in BHK-21 cells. What follows is part of a selection rich in actives, with near analogues and random picks from the rest. Some compounds were tested as several samples or in several runs, with calls that do not always agree.

The nature of the assay: protection of cells from dengue 2 killing – plate reader, single concentration, primary screen (AID 651640).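 Note: 0% = median of neutral control wells and 100% = median of positive control wells.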 The following applies: DENV2-infected cells, cytopathic effect rescue, at 9.99 µM, stronger effect = higher value.
In the case of `C[C@H]1CN([C@@H](C)CO)C(=O)c2cc(C3=CCCC3)cnc2O[C@H]1CN(C)Cc1ccccc1C(=O)O`, the CPE inhibition is 10.8% (inactive).

On to `O=C(CC1CC1)N1[C@H](CO)[C@@H]2c3ccccc3N(S(=O)(=O)c3ccc(F)cc3)C[C@@H]21`, for which the CPE inhibition was -3.84% (inactive).

For the molecule `O=S(=O)(Nc1ncnc2sccc12)c1cccc(F)c1`, the CPE inhibition is -1.13% (inactive).

As to `Cc1ccc(S(=O)(=O)N(C)C[C@@H]2Oc3ccc(NC(=O)c4ccncc4)cc3CC(=O)N([C@H](C)CO)C[C@H]2C)cc1`, the CPE inhibition is 20.7% (active).

With `CO[C@H]1CN(C)C(=O)c2cc(NS(=O)(=O)CC(F)(F)F)ccc2OC[C@@H](C)N(C(=O)c2ccc3c(c2)OCO3)C[C@@H]1C`, the CPE inhibition is 15.3% (inactive).

On to `Cc1cc([N+](=O)[O-])nn1Cc1ccc(F)cc1`, for which the CPE inhibition is -2.03% (inactive).

With `COc1ccc2c3c([nH]c2c1)[C@@H](CO)N(Cc1ccccc1F)CC31CN(C(=O)C2CC2)C1`, the CPE inhibition is 2.19% (inactive).

As to `C[C@@H]1CN([C@H](C)CO)C(=O)c2cccc(NC(=O)NC3CCCCC3)c2O[C@H]1CN(C)Cc1ccc(C(F)(F)F)cc1`, the CPE inhibition is 0.691% (inactive).

As for `C[C@@H]1CN([C@H](C)CO)C(=O)Cc2cc(NC(=O)C3CCCCC3)ccc2O[C@@H]1CN(C)Cc1ccc(C(F)(F)F)cc1`, the CPE inhibition is 31.3% (active).

For `O=C(C[C@H]1CC[C@H]2[C@@H](COC[C@@H](O)CN2S(=O)(=O)c2ccc(Cl)cc2)O1)NCCN1CCCCC1`, the CPE inhibition is 23.7% (active).

Take `COc1ccc2c3c([nH]c2c1)[C@H](CO)N(Cc1ccccc1Cl)CC31CN(C(=O)C2CC2)C1`: the CPE inhibition is 53.5% (active).

Regarding `COc1ccccc1NC(=O)N(C)C[C@H]1Oc2cc(Br)ccc2S(=O)(=O)N([C@H](C)CO)C[C@@H]1C`, the CPE inhibition was 10.7% (inactive) and 3.12% (inactive).

For `CCNC(=O)C[C@@H]1CC[C@H]2[C@@H](COc3ccc(NC(=O)NC(C)C)cc3C(=O)N2C)O1`, the CPE inhibition is -7.53% (inactive).

On to `COc1ccccc1-c1cnc2c(c1)C(=O)N([C@H](C)CO)C[C@@H](C)[C@@H](CN(C)CC1CCCC1)O2`, for which the CPE inhibition is 23.1% (inactive).

As to `C[C@H](O)C#Cc1ccc([C@@H]2[C@@H](CO)N3CCCCN(C(=O)c4ccc(F)cc4)C[C@H]23)cc1`, the CPE inhibition was 4.05% (inactive).

As for `CCCN(C)C[C@H]1Oc2ncc(-c3ccccc3OC)cc2C(=O)N([C@H](C)CO)C[C@H]1C`, the CPE inhibition was 1.17% (inactive).

Regarding `C[C@H](CO)N1C[C@H](C)[C@H](CN(C)Cc2ccc(C(=O)O)cc2)Oc2ccc(NS(=O)(=O)c3cn(C)cn3)cc2CC1=O`, the CPE inhibition was -5.77% (inactive).

For the molecule `O=C(c1cnc(Cl)c(Cl)c1)N1CCN(S(=O)(=O)c2ccc(F)cc2)CC1`, the CPE inhibition was 1.53% (inactive).

Take `O=C(C1CCOCC1)N1CC(=O)N2[C@H](CO)[C@H](c3ccc(C#CC4CCCCC4)cc3)[C@H]2C1`: the CPE inhibition is -10.5% (inactive).

With `CCS(=O)(=O)N1CCCCN2[C@@H](CO)[C@@H](c3ccc(-c4ccccc4)cc3)[C@@H]2C1`, the CPE inhibition was 12.3% (inactive).

In the case of `Cc1ccc(S(=O)(=O)NCC[C@@H]2CC[C@H](NC(=O)CC3CC3)[C@H](CO)O2)cc1`, the CPE inhibition is -2.24% (inactive).

Turning to `O=C(C1CCC1)N1C[C@@H]2N[C@H](C1)C2c1ccc(-c2cncnc2)cc1` (some centres not stated), the CPE inhibition was 10.6% (inactive).

On to `C[C@H](CO)N1C[C@H](C)[C@@H](CN(C)Cc2ccc(C(F)(F)F)cc2)OCCCC[C@H](C)Oc2ccc(NC(=O)C3CCCCC3)cc2C1=O`, for which the CPE inhibition is -1.83% (inactive).

In the case of `C[C@H](CO)N1C[C@H](C)[C@@H](CN(C)CC2CC2)OCCCC[C@H](C)Oc2ccc(NC(=O)Cc3ccccc3)cc2C1=O`, the CPE inhibition was 57.8% (active).

As to `C[C@@H]1CN([C@H](C)CO)C(=O)c2cc(NC(=O)Nc3cccc4ccccc34)ccc2O[C@@H](C)CCCCO[C@H]1CN(C)S(=O)(=O)c1cccs1`, the CPE inhibition is -15.6% (inactive).

As to `COCC(=O)N(C)C[C@@H]1Oc2cc(C#CCC(C)C)ccc2S(=O)(=O)N([C@@H](C)CO)C[C@@H]1C`, the CPE inhibition is -6.44% (inactive).

`COc1cc(C(=O)OCCCN2CCOCC2)cc(OC)c1OC`: the CPE inhibition was 49.2% (active).

Consider `CCCC#Cc1ccc([C@H]2[C@@H](CO)N(C(=O)C3CC3)[C@H]2C#N)cc1`, for which the CPE inhibition was 39.4% (active).

Turning to `COc1ccc(S(=O)(=O)Nc2cccc3c2O[C@H](CN(C)C(=O)NC(C)C)[C@H](C)CN([C@H](C)CO)C3=O)cc1`, the CPE inhibition was -8.19% (inactive).

For `CC=Cc1ccc2n(c1=O)C[C@@H]1[C@@H](CO)[C@H](C(=O)NCCc3ccccc3)N(C(C)=O)[C@H]21` (mixture of isomers), the CPE inhibition is -2.04% (inactive).

For the molecule `CO[C@H]1CN(C)C(=O)c2cc(NC(=O)C3CC3)ccc2OC[C@@H](C)NC[C@H]1C`, the CPE inhibition was -4.67% (inactive).

With `O=C(C[C@@H]1C[C@H]2c3cc(NS(=O)(=O)c4ccc(F)cc4)ccc3O[C@H]2[C@H](CO)O1)NC1CCCC1`, the CPE inhibition is -5.59% (inactive).

Consider `C[C@@H]1CN([C@@H](C)CO)C(=O)c2cccc(NC(=O)NC3CCCCC3)c2O[C@@H]1CN(C)CC1CCCCC1`, for which the CPE inhibition was 12.9% (inactive).

Turning to `CCOC(=O)C1(Cc2ccccc2C)CCCN(C(=O)CCc2c(C)noc2C)C1` (configuration not stated), the CPE inhibition is 49.6% (active).

As for `COc1ccc(CN(C)C[C@H]2Oc3ccc(NC(=O)CCN4CCOCC4)cc3C(=O)N([C@@H](C)CO)C[C@H]2C)cc1`, the CPE inhibition is 8.91% (inactive).

As to `Cc1ccc(S(=O)(=O)N(Cc2cccc([N+](=O)[O-])c2)C(=O)N2CCN(C)CC2)cc1`, the CPE inhibition is 56.8% (active).

Consider `C[C@@H]1CCCCO[C@H](CN(C)C(=O)Nc2cccc3ccccc23)[C@@H](C)CN([C@@H](C)CO)C(=O)c2cc(NC(=O)Nc3ccc(F)cc3)ccc2O1`, for which the CPE inhibition was 32.7% (active).

Take `C[C@@H]1CCCCO[C@@H](CN(C)C(=O)CCC(F)(F)F)[C@@H](C)CN([C@H](C)CO)C(=O)c2cc(NC(=O)CCC(F)(F)F)ccc2O1`: the CPE inhibition was 4.89% (inactive).

Turning to `CCCNC(=O)Nc1ccc2c(c1)C(=O)N(C)[C@H]1CC[C@H](CC(=O)NCC3CCCCC3)O[C@@H]1CO2`, the CPE inhibition is 7.7% (inactive).

For `C[C@@H]1CN([C@@H](C)CO)C(=O)Cc2cc(NC(=O)Nc3ccc(C(F)(F)F)cc3)ccc2O[C@H]1CN(C)Cc1ccc(C(=O)O)cc1`, the CPE inhibition is 30.9% (active).

On to `CCCNC(=O)N1[C@@H]2CNC[C@H]1C2c1ccc(-c2ccccc2)cc1` (some centres not stated), for which the CPE inhibition is -5.46% (inactive) and 6.08% (inactive).

Regarding `CCCNC(=O)C[C@@H]1CC[C@H]2[C@@H](COC[C@H](O)CN2C(=O)Nc2ccc(Cl)c(Cl)c2)O1`, the CPE inhibition is 2.89% (inactive).

For the molecule `C[C@@H]1CCCCO[C@H](CN(C)S(=O)(=O)c2cccs2)[C@H](C)CN([C@@H](C)CO)C(=O)c2cc(NS(=O)(=O)c3cccs3)ccc2O1`, the CPE inhibition was -8.04% (inactive).

With `CCCNC(=O)N1C[C@@H](O)COC[C@H]2O[C@@H](CC(=O)NCCCN3CCOCC3)CC[C@@H]21`, the CPE inhibition is -1.62% (inactive).

On to `C[C@@H]1CN([C@@H](C)CO)C(=O)c2cc(NC(=O)C3CCCCC3)ccc2O[C@@H](C)CCCCO[C@@H]1CN(C)C(=O)Nc1ccccc1`, for which the CPE inhibition is -1.11% (inactive).

Regarding `CN1c2ccc(-c3ccc(F)cc3)cc2[C@@H]2[C@@H](CCN2S(=O)(=O)c2ccc(F)cc2)[C@@H]1CO`, the CPE inhibition was -22.1% (inactive).

As to `CCC(=O)N1C[C@H](C)[C@H](OC)CN(C)C(=O)c2ccc(NC(=O)Nc3ccccc3)cc2OC[C@H]1C`, the CPE inhibition is -7.71% (inactive).

In the case of `CC(Oc1ccc(Br)cc1)C(=O)NCC(c1ccco1)N1CCCCC1` (configuration not stated), the CPE inhibition was -0.377% (inactive).

With `CCOC(=O)c1c(NC(=O)CSc2cn(CC)c3ccccc23)sc2c1CCC2`, the CPE inhibition was 5.51% (inactive).

Consider `N#C[C@H]1[C@@H](c2ccccc2-c2ccccc2F)[C@@H](CO)N1C(=O)C1CCC1`, for which the CPE inhibition was -1.39% (inactive).

For `Cc1noc(C)c1NC(=O)N(C)C[C@@H]1Oc2cc(Br)ccc2S(=O)(=O)N([C@@H](C)CO)C[C@H]1C`, the CPE inhibition was 21.5% (active) and 2.3% (inactive).

With `COc1ccc(C#Cc2cnc3c(c2)C(=O)N([C@H](C)CO)C[C@@H](C)[C@@H](CN(C)C(=O)CN(C)C)O3)cc1`, the CPE inhibition is 33.2% (active).

Consider `C[C@@H]1CCCCO[C@H](CN(C)CC2CC2)[C@@H](C)CN([C@H](C)CO)C(=O)c2cc(NC(=O)Cc3ccccc3)ccc2O1`, for which the CPE inhibition was 13.5% (inactive).

For `FC(F)(F)c1ccc(-c2cccc3c2C2CC3CCN2Cc2ccccc2)cc1` (configuration not stated), the CPE inhibition is -4.78% (inactive).

Consider `COCC(=O)Nc1ccc2c(c1)[C@H]1C[C@H](CC(=O)OC)O[C@@H](CO)[C@H]1O2`, for which the CPE inhibition is -10.3% (inactive).

Take `C[C@H]1CN([C@@H](C)CO)C(=O)c2cccc(NC(=O)c3cnccn3)c2O[C@@H]1CN(C)Cc1ccc(Oc2ccccc2)cc1`: the CPE inhibition is 2.15% (inactive).

Consider `CN1C(=O)c2cc(NC(=O)Nc3ccccc3Cl)ccc2OC[C@H]2O[C@H](CC(=O)NCCCN3CCOCC3)CC[C@H]21`, for which the CPE inhibition was -4.69% (inactive).

With `COCC(=O)N1[C@H](CO)[C@@H](c2ccccc2)[C@H]1CN(C)C(=O)c1ccncc1`, the CPE inhibition is -13.8% (inactive).

With `C[C@@H]1CN([C@@H](C)CO)S(=O)(=O)c2ccc(-c3cccc(C(=O)N(C)C)c3)cc2O[C@@H]1CN(C)C`, the CPE inhibition is -3.85% (inactive).

Take `O=C(C[C@H]1C[C@@H]2c3cc(NC(=O)c4ccc5c(c4)OCO5)ccc3O[C@@H]2[C@@H](CO)O1)NCCN1CCCCC1`: the CPE inhibition was -1.97% (inactive).

Turning to `CCC(=O)N(C)C[C@H]1Oc2ncc(C#C[C@@H](C)O)cc2C(=O)N([C@@H](C)CO)C[C@H]1C`, the CPE inhibition is 9.17% (inactive).

`N#C[C@@H]1[C@@H](c2ccc(-c3ccccc3F)cc2)[C@@H](CO)N1C(=O)c1ccccn1`: the CPE inhibition is -0.879% (inactive).

As to `C[C@H](CO)N1C[C@H](C)[C@H](CN(C)Cc2ccc(-c3ccccc3)cc2)Oc2ccc(NS(=O)(=O)c3ccccc3)cc2C1=O`, the CPE inhibition was 0.672% (inactive).

In the case of `Cc1nnc(SCC(=O)N2CCOCC2)[nH]c1=O`, the CPE inhibition was 58.6% (active).

For `CCNC(=O)C[C@H]1CC[C@@H]2[C@H](COc3ccc(NC(=O)Nc4cccc(Cl)c4)cc3C(=O)N2C)O1`, the CPE inhibition was 3% (inactive).

`O=C(C[C@@H]1C[C@@H]2c3cc(NC(=O)NC4CCCC4)ccc3O[C@@H]2[C@@H](CO)O1)NCc1ccccc1`: the CPE inhibition was -0.285% (inactive).

Consider `CCC(=O)Nc1ccc2c(c1)nc(CCN1CCN(c3ccccn3)CC1)n2C`, for which the CPE inhibition was 0.997% (inactive).

`Cc1ccc(S(=O)(=O)Nc2ccc3c(c2)C(=O)N([C@H](C)CO)C[C@H](C)[C@H](CN(C)Cc2ccc(Cl)c(Cl)c2)O3)cc1`: the CPE inhibition is -4.04% (inactive).

Take `C=CC[C@]1(C(=O)NCC(O)CO)N=C(c2ccc(OCCCO)cc2)O[C@H]1c1ccccc1` (some centres not stated): the CPE inhibition was 1.79% (inactive).

`COC(=O)c1c(-c2ccc(OC)cc2)c2c(c3c4ccccc4n(S(=O)(=O)c4ccc(C)cc4)c13)C(=O)N(C)C2`: the CPE inhibition is 2.43% (inactive).

Take `CCN(CC)S(=O)(=O)c1ccc(Cl)c(NC(=O)c2ccncc2)c1`: the CPE inhibition is 2.11% (inactive).

For the molecule `C[C@@H]1CN([C@@H](C)CO)C(=O)c2cc(C#Cc3ccncc3)cnc2O[C@@H]1CN(C)C(=O)CN(C)C`, the CPE inhibition was -5.91% (inactive).
